# Screen size: about 13,000 compounds; about 3,200 (25%) showed an effect of 50% or more. The list shows a part of the results.
# System: P. falciparum stage V gametocytes
# Parameters: BacTiter-Glo ATP luminescence viability of purified stage V gametocytes in 384-well plates, per cent inhibition versus DMSO
# Conditions: 48 h, 5 µM; inhibitor
row,Structure (SMILES),% Inhibition [%]
1,c1ccc(Oc2ccc(Nc3ccnc4cc(-c5ccc(CN6CCCCC6)o5)ccc34)cc2)nc1 [TCMDC-138422],-0.3034
2,Cc1cc(N[C@@H](CC(C)C)C(=O)NC2CCCC2)nc(NCc2ccccc2C)n1 [TCMDC-134908],-12.42
3,CC(C)(CNC(=O)/C=C/c1ccc(Cl)c(Cl)c1)CNc1cc(=O)c2ccccc2[nH]1 [TCMDC-139404],-42.09
4,Cn1c2c(c3ccccc31)CN(CCC1(c3ccc(Cl)c(Cl)c3)CN(C(=O)Cc3ccccc3)CCO1)CC2 (stereo not drawn) [TCMDC-135563],32.52
5,Cc1ccccc1CNCC(O)c1cccc(C(F)(F)F)c1 (stereo not drawn) [TCMDC-140393],2.038
6,Cc1cc(N)nc2ccc(-c3cccc(CN)c3)cc12 [TCMDC-137784],92.85
7,O=c1c2sc(-c3ccc(Cl)cc3)cc2ncn1Cc1ccc(OCCN2CCCC2)c2ccccc12 [TCMDC-135387],24.51
8,Oc1ccc(CCNc2nc(NCc3cccc(OCc4cccc(F)c4)c3)nc(N3CCNCC3)n2)cc1 [TCMDC-133812],-36.91
9,CN(c1cc(NC(=O)c2ccc(F)cc2)ccn1)C1CCN(Cc2cccc(C#N)c2)CC1 [TCMDC-134975],15.95
10,CCCNCc1ccc(-c2ccc(CN(Cc3cnc(C)cn3)C(=O)c3nn(-c4ccccc4)nc3C)cc2)nc1 [TCMDC-141548],27.98
11,Cc1cc(=O)c(-c2cccc(Oc3ccc(Cl)cc3)c2)c(C)[nH]1 [TCMDC-137415],52.21
12,Cc1ccc(C(CC(=O)Nc2nccs2)c2ccc(OC(C)C)cc2)cc1 (stereo not drawn) [TCMDC-124467],72.01
13,Cc1ccc(Cn2ncc(NC3CCNCC3)c(Cl)c2=O)cc1NC(=O)Nc1ccc(-c2ccccc2)cc1 [TCMDC-141929],95.66
14,Cc1ccccc1CNC(=O)Nc1cccc(-c2csc(N=C(N)N)n2)c1 [TCMDC-139553],79.76
15,Cc1cccc(C(=O)Nc2ccnc(N(C)CCCN(C)Cc3cccc(C#N)c3)c2)c1 [TCMDC-134968],26.78
16,CCCCNc1ccc(C(=O)NC2CCN(C[C@H](O)c3ccnc4ccc(OC)cc34)CC2)cc1 [TCMDC-141038],-7.518
17,CN(CCC(O)c1ccc(Cl)c(Cl)c1)CC1CC1C(=O)c1ccccc1 (stereo not drawn) [TCMDC-136791],31.08
18,O=C(NCC(CCN1CCC(c2c[nH]c3ccccc23)CC1)c1ccccc1)Nc1ccc(Cl)c(Cl)c1 (stereo not drawn) [TCMDC-139626],1.901
19,CN1CCN(c2cc(-c3cccnc3)nc(-c3ccncc3)n2)CC1 [TCMDC-125593],52.46
20,COC(=O)c1cccc(CNCc2cccc(-c3ccc(-c4nc5cccc(C)c5[nH]4)cc3)c2)c1.O=C(O)C(F)(F)F [TCMDC-132952],25.59
21,CN1CCC(c2c[nH]c3ccc(NC(=O)Nc4ccc(-c5ccncc5)c(Cl)c4Cl)cc23)CC1 [TCMDC-139179],-11.47
22,N#CCCn1nc(-c2ccc(Cl)cc2)c2c(c1=O)CCCC2 [TCMDC-123668],-3.378
23,CS(=O)(=O)c1ccc(CCNCc2ccc(-c3ccc(CN(C(=O)C4CCCC4)C4CCN(Cc5ccccc5)CC4)cc3)nc2)cc1 [TCMDC-141511],48.38

row,Structure (SMILES),% Inhibition [%]
1,c1cc(CN2CCN(CCN3CCOCC3)CC2)cc(-c2ccc(-c3nc4ccccc4[nH]3)cc2)c1 [TCMDC-133939],-22.81
2,CN1CCC(C(=O)N(Cc2ccc(-c3ccc(CNCCc4ccc(S(C)(=O)=O)cc4)cn3)cc2)Cc2cccc(F)c2)CC1 [TCMDC-141507],85.53
3,CCCN(CC1CC1)c1ncc(-c2cccc(CNCCC3CCCN3C)c2)cn1 (stereo not drawn) [TCMDC-133142],40.53
4,CCN(C)c1cc(C(=O)N[C@@H](Cc2ccccc2)[C@H](O)CNC(C)(C)c2cccc(OC)c2)cc(N2CCCC2=O)c1 [TCMDC-134529],28.65
5,CN(C)Cc1cccc(-c2cc3c(-c4cnn(C)c4)c(Cl)cnc3[nH]2)c1 [TCMDC-134147],-89.46
6,COc1ccc(NC(=O)Nc2ccc(-c3cccc(-c4nc5ccccc5[nH]4)c3)cc2)cc1 [TCMDC-133250],-9.476
7,CNC(=O)CSc1nnc(-c2ccc(C)cc2)c(-c2ccc(C)cc2)n1 [TCMDC-123901],5.321
8,O=C(/C=C/c1ccc(Cl)c(Cl)c1)NCCCCCN1CCN(C(=O)Nc2ccc(C(F)(F)F)cc2)CC1 [TCMDC-135734],-55.55
9,COc1ccc(NC(=O)[C@H](CC(C)C)Nc2cc(C)nc(NCc3cccc(C)c3)n2)cc1 [TCMDC-134891],-4.805
10,COc1cc2nc(NCCc3ccccc3)nc(NCCCc3ccccc3)c2cc1OC [TCMDC-135301],108
11,O=C(Cn1c(SCc2cccc(F)c2F)cc(=O)c2ccccc21)N(CCc1cnc[nH]1)Cc1ccc(-c2ccc(C(F)(F)F)cc2)cc1 [TCMDC-141484],44.33
12,N#Cc1c(Cl)cccc1Oc1ccc(S(=O)(=O)N2CCC(CN3CCC(c4c[nH]c5ccccc45)CC3)CC2)cc1 [TCMDC-140172],15.16
13,COc1ccc(CNCc2ccc(F)cc2)cc1-c1ccc(OC)c(S(=O)(=O)NCCN2CCCC2)c1 [TCMDC-132295],107
14,CC(C)CNCc1ccc(-c2cccc(CN(CCN(C)C)C(=O)NCCc3ccccc3)c2)cc1 [TCMDC-140621],102.2
15,CC(C)(C)OC(=O)N[C@@H](Cc1ccccc1)C(=O)Nc1cccc(-c2cccc(NC(=O)[C@H](Cc3ccccc3)NC(=O)OC(C)(C)C)c2)c1 [TCMDC-131873],-20.04
16,COc1ccc2nc(C)cc(Nc3ccc(Oc4ccc(Br)c5ccccc45)c(Cl)c3)c2c1 [TCMDC-124238],12.09
17,Cc1cccc2nc(-c3ccc(-c4ccc(CN5CCOCC5)cc4)cc3)[nH]c12.O=C(O)C(F)(F)F [TCMDC-133825],20.49
18,Cc1cc(O)c(-c2cc(C(=O)Nc3cccnc3)[nH]n2)cc1C [TCMDC-124307],6.508
19,CS(=O)(=O)c1ccc(-c2cc(C(F)(F)F)nc(N[C@@H]3CCCC[C@H]3OCc3ccccc3)n2)cc1 [TCMDC-138567],-4.461
20,CNCCNCc1cccc(-c2ccc(-c3nc4cccc(C)c4[nH]3)s2)c1.O=C(O)C(F)(F)F [TCMDC-132835],98.35
21,O=C(Cc1ccccc1)NC1CCN(c2ccnc3cc(Cl)ccc23)C1 (stereo not drawn) [TCMDC-133663],-4.28
22,O=C(Nc1ccccc1)Nc1ccc(-n2ccc(C(F)(F)F)n2)cc1 [TCMDC-123480],-19.16

# Source: PMC4552634, “A New Set of Chemical Starting Points with Plasmodium falciparum Transmission-Blocking Potential for Antimalarial Drug Discovery” (PLoS ONE, 2015)
